# Experimental data from PubChem BioAssay (NCATS).
# Inconclusive results are not listed. Unmarked numbers belong to inactive results. The source made the active and inactive calls. Calls come from the whole dose curve; as a rule, active = well fitted inhibition curve with a large enough effect; inconclusive = small, poorly fitted or top-dose-only effect; inactive = no such curve, though single readings can be large or run the other way. Where a SMILES comes first, the peptide text is derived from it. The star is where a group is joined. βNA = c1ccc2cc(N*)ccc2c1; Cbz = O=C(OCc1ccccc1)*
# Test: Primary qHTS for inhibitors of nuclear receptor binding SET domain protein 2 (NSD2) in an RCH-ACV wild type WT cells (2C) (AID 1645877); note: nearly all actives have a fitted effect of over 70% in size
# Settings: RCH-ACV (leukaemia line) NSD2 WT (2C) viability, CellTiter-Glo, 72 h; series mostly up to 44.9 µM; activity change, negative = cell killing: at the top concentration
# % is set by controls: 0 for no effect and ±100 for the full control effect.
SMILES,"activity change, negative = cell killing",outcome
Fc1cccc(CN(C2=NCCN2)c2c(Cl)cccc2Cl)c1,-19.1%,
C=C1CC23CC(=O)C4C(CO)(CO)CCCC4(C)C2CCC1C3 (configuration not stated),-18.7%,
Cc1c(NC(=O)N2CCOCC2)ccc2c1c1ccccc1n2C(C)C,,inactive
O=C(O)C[C@H]1CCC(=O)[C@@H]1C/C=C\CCO,-24.6%,
CCC(C)C(=O)OC[C@H]1O[C@H](O[C@H]2O[C@H](CO)[C@@H](O)[C@H](O)[C@H]2O)[C@H](O)[C@@H](O)[C@@H]1O (some centres not stated),0.741% [at 17.3 µM],
CC(C)C(O)(CO)CCO[C@@H]1O[C@H](CO[C@H]2OC[C@](O)(CO)[C@H]2O)[C@@H](O)[C@H](O)[C@H]1O (some centres not stated),2.82% [at 17.3 µM],
COc1ccc(C(=O)CC(=O)O)c2c1C=CC(C)(C)O2,,inactive
Cc1sc(C)c(C(=O)NC2(c3ccc(C(=O)O)cc3)CC2)c1Cc1ccc(C(F)(F)F)cc1,-3.18%,
C/C=C(/C)C(=O)OC1C(OC(C)=O)C23C(O)OC4(CCC5C6(C)CCC(OC7OC(C(=O)O)C(O)C(OC8OC(CO)C(O)C(O)C8OC8OC(C)C(O)C(O)C8OC8OCC(O)C(O)C8O)C7OC7OC(CO)C(O)C(O)C7O)C(C)(C)C6CCC5(C)C4(C)CC2OC(C)=O)C3CC1(C)C (configuration not stated),3.76% [at 9.23 µM],
CC(C)=CCC[C@](C)(O[C@@H]1O[C@H](CO[C@@H]2OC[C@H](O)[C@H](O)[C@H]2O)[C@@H](O)[C@H](O)[C@H]1O)[C@H]1CC[C@]2(C)[C@@H]1[C@H](O)C[C@@H]1[C@@]3(C)CC[C@H](O[C@@H]4O[C@H](CO)[C@@H](O)[C@H](O)[C@H]4O[C@@H]4O[C@H](CO)[C@@H](O)[C@H](O)[C@H]4O)C(C)(C)[C@@H]3CC[C@]12C,,inactive [at 17.3 µM]
CC(C)CC(NC(=O)OCc1ccccc1)C(=O)NC(CC(C)C)C(=O)NC(CCC(=O)O)C(=O)Nc1ccc2ccccc2c1 (stereo not drawn) (Cbz-Leu-Leu-Glu-βNA; configuration not given here),-18.5%,
C[C@@H]1O[C@@H](O[C@@H]2[C@@H](O)[C@H](O[C@H]3[C@H](O[C@H]4CC[C@@]5(C)C(CC[C@]6(C)C5CC=C5[C@@H]7CC(C)(C)CC[C@]7(C(=O)O[C@@H]7O[C@H](CO)[C@@H](O)[C@H](O)[C@H]7O)CC[C@]56C)C4(C)C)O[C@H](C(=O)O)[C@@H](O)[C@@H]3O)OC[C@H]2O)[C@H](O)[C@H](O)[C@H]1O (some centres not stated),-1.93% [at 9.23 µM],
C=C(CCO)C(=O)OCC1OCC(OC(=O)C(=C)CCO[C@@H]2O[C@H](COC(=O)C(=C)CCO[C@@H]3O[C@H](CO)[C@@H](O)[C@H](O)[C@H]3O)[C@@H](O)[C@H](O)[C@H]2O)C(O)C1O (some centres not stated),-21.5% [at 17.3 µM],
CC1(C)CCCC2(C)c3c4c(c(=O)oc(=O)c3=CCC12)=CCC1C(C)(C)CCCC41C (configuration not stated),-3.1% [at 17.3 µM],
CN(C)CCC[C@]1(c2ccc(F)cc2)OCc2cc(C#N)ccc21,-16.4%,
O=C(O)CCc1cccc(O)c1O[C@@H]1O[C@H](CO)[C@@H](O)[C@H](O)[C@H]1O,-4.82%,
Cc1ccc(C)c(S(=O)(=O)n2cnc3ccccc32)c1,,inactive
CC(=C\C(C)O)/C=C(\C)C(=O)CC1CC(CC(N)=O)CC(=O)O1 (configuration not stated),2.69%,
C=C1CCC2[C@](C)(CO)CCC[C@@]2(C)[C@@H]1CCC1=CCOC1=O (some centres not stated),0.438%,
CC(C)=CCC[C@](C)(O[C@@H]1O[C@H](CO[C@@H]2O[C@@H](CO)[C@H](O)[C@H]2O[C@@H]2OC[C@@H](O)[C@H](O)[C@H]2O)[C@@H](O)[C@H](O)[C@H]1O)[C@H]1CC[C@]2(C)[C@@H]1[C@H](O)CC1[C@@]3(C)CC[C@H](O[C@@H]4O[C@H](CO)[C@@H](O)[C@H](O)[C@H]4O[C@@H]4O[C@H](CO)[C@@H](O)[C@H](O)[C@H]4O)C(C)(C)C3CC[C@]12C (some centres not stated),-15.6% [at 9.23 µM],
CC1(C)CC[C@]2(C(=O)O[C@@H]3O[C@H](CO[C@@H]4O[C@H](CO[C@@H]5O[C@H](CO)[C@H](O)[C@H](O)[C@H]5O)[C@@H](O)[C@H](O)[C@H]4O)[C@@H](O)[C@H](O[C@@H]4O[C@H](CO)[C@@H](O)[C@H](O)[C@H]4O)[C@H]3O)[C@H](O)C[C@]3(C)C(=CCC4[C@@]5(C)CC[C@H](O[C@@H]6OC[C@@H](O)[C@H](O)[C@H]6O)[C@@](C)(C(=O)O)C5CC[C@]43C)[C@@H]2C1 (some centres not stated),,inactive [at 9.23 µM]
CC12CC(O)C(O)C=C1c1cc(O)cc(O)c1C(=O)O2 (configuration not stated),-3.39%,
